Reference: PubChem BioAssay AID492949 (National Center for Advancing Translational Sciences (NCATS), 2010)
Records with an inconclusive call do not appear. Activity calls are given as the source filed them. Calls follow the shape of the dose curve; as a rule, active = well fitted activation curve with a large enough effect; inconclusive = small, poorly fitted or top-dose-only effect; inactive = no such curve, though single readings can be large or run the other way.

Biological target: Relaxin receptor 1 (Homo sapiens) (UniProt Q9HBX9)
Sequence (Q9HBX9 whole entry, looked up): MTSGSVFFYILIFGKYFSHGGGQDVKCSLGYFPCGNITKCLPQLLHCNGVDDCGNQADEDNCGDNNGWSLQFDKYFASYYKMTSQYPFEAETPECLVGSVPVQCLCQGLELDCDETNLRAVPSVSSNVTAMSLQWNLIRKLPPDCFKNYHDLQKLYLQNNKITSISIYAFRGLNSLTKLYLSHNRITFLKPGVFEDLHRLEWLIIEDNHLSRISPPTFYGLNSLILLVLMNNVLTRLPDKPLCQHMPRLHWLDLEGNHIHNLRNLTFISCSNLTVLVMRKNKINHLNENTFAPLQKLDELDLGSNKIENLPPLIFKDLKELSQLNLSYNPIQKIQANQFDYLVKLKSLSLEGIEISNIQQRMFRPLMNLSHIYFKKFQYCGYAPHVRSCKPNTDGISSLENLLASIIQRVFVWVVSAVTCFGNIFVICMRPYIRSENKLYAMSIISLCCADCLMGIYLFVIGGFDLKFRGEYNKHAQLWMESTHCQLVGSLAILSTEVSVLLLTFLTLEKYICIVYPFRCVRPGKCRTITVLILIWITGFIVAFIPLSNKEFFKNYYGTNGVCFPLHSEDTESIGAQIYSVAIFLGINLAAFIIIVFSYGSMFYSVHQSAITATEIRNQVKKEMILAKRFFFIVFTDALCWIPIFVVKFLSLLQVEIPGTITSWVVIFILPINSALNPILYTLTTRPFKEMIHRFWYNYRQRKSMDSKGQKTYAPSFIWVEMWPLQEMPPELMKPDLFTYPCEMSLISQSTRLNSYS
Assay: qHTS Assay for Agonists of the Relaxin Receptor RXFP1: THP1 Hit Validation; also: nearly all actives have a fitted effect of over 60% in size;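 as to activation: 0% = buffer alone basal and 100% = 29 nM porcine relaxin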
Conditions: THP1-RXFP1 cells, cAMP TR-FRET, 30 min; series mostly up to 115 µM; activation: at the top concentration
From the text: The relaxin hormone is involved in the variety of biological functions in normal tissues and diseases. The role of relaxin is well-established in female reproduction and parturition, mammary gland and endometrial development, maintenance of myometrial quiescence during pregnancy. Relaxin signaling through its G protein-coupled receptor (GPCR) RXFP1 results in ECM remodeling through regulation of collagen deposition, cell invasiveness, proliferation and overall tissue homeostasis. […] Recombinant human relaxin (rhRlx) is currently being tested in clinical trials as a protective agent in congestive heart failure, in treating severe preeclampsia, and as an anti-fibrotic agent in systemic sclerosis.
Upon relaxin binding RXFP1 activation leads to the activation of adenylate cyclase (AC) via Gs. cAMP will activate PKA, which phosphorylates many signaling proteins. Thus, detection of cAMP increase is an easy and reliable indication of relaxin receptor activation. To screen for agonists of the relaxin receptor, a THP1 cell line stably transfected with RXFP1 was used. RXFP1 activation was assayed by changes in cAMP levels as detected with a time-resolved fluorescence energy transfer (TR-FRET) cAMP detection kit.
NIH Chemical Genomics Center [NCGC]
NIH Molecular Libraries Probe Production Centers Network [MLPCN]
Assay Submitter (PI): Alexander Agoulnik
NCGC Assay Protocol Summary:
This is a cell-based assay for cAMP second messenger response to screen for agonists of the RXFP1 receptor. The assay was conducted in the presence of a PDE4 inhibitor (Ro 20174). The cells were lysed and the cAMP levels were measured with a TR-FRET cAMP kit. Presence of cAMP in the cell lysate disrupts binding between the cryptate-labeled anti-cAMP and d2-labeled cAMP pair, leading to a decrease in the TR-FRET signal. Data were normalized to the controls for basal activity (buffer only) and 100% activity (29 nM porcine relaxin). The EC50 values were determined from concentration-response data modeled with the standard Hill equation
1536-well assay protocol for the THP1 RXFP1 cAMP assay:
(1) Add 3 ul THP1 RXFP1 cell culture. 2000 cells/well in DMEM/F12, 10% FBS, 1x Pen/Strep (dispensed offline with MultiDrop Combi).
(3) Add 23 nl compounds in DMSO solution. Final concentration was 0.5 - 58 uM.
(4) Incubate 30 min at 37C, 5% CO2.
(5) Add 1 ul cAMP-d2 in lysis buffer (HTRF cAMP HiRange kit, CisBio).
(6) Add 1 ul anti-cAMP antibody-cryptate in lysis buffer (HTRF cAMP HiRange kit, CisBio).
(7) Incubate 30 min at room temperature.
(6) Detect the assay plate in a ViewLux plate reader (PerkinElmer) with Ex=320 nm, Em1=615 nm and Em2=665 nm.
Keywords: relaxin, RXFP1, RXFP2, G-protein coupled receptor, cAMP, agonist, high throughput screening, MLSMR, MLSCN, NIH Roadmap, qHTS and NCGC
Potency is read from the fitted curve at half-maximal effect.

Potency, active:
CCN(CC)c1ccc(S(=O)(=O)N2CCOCC2)cc1NC(=O)CSc1nncn1C 15.4 µM, Cc1cc(NC(=O)c2ccccc2F)nc2c1c(=O)oc1ccccc12 19.4 µM, CC1(C)Cc2nc3sc4c(SCC(=O)NC(c5ccccc5)c5ccccc5)ncnc4c3cc2CO1 3.88 µM, Cc1cccc2cc(C#N)c(SCC(=O)NCc3cccs3)nc12 19.4 µM, S=c1nc[nH]c2c1[nH]c1ccccc12 7.74 µM, COc1ccccc1NC(=O)CCCc1nnc2n(C)c(=O)c3sccc3n12 15.4 µM, Cc1cc(C)n2nc(C(=O)Nc3ccc4c(c3)OCCO4)nc2n1 8.68 µM, COc1ccc(CN2C(=O)c3cccnc3C2=O)cc1S(=O)(=O)NC1CCCCC1C (stereo not given) 27.5 µM, Cc1ccccc1OCC(=O)Nc1sc(C(=O)Nc2cccc(C)c2C)c(C)c1C#N 7.74 µM, Brc1ccc(-c2nn3c(-c4ccco4)nnc3s2)o1 17.3 µM, Cc1cccn2c(=O)c(/C=C3\SC(=S)NC3=O)c(NCCCN3CCOCC3)nc12 4.88 µM, CC1CCN(S(=O)(=O)c2ccc3nc(N4CCN(c5ccccc5)CC4)ccc3c2)CC1 15.4 µM, CCS(=O)(=O)Nc1cccc(-c2ccc3nnc(-c4cccnc4)n3n2)c1 27.5 µM, CC1(C)Cc2c(sc3c2c2ncnn2c2nnc(SCC(=O)NCc4ccco4)n32)CO1 5.49 µM, Brc1ccc2ncnc(NCc3cccnc3)c2c1 48.9 µM, Cc1ccc(-n2c(=S)[nH]c3sc4c(c3c2=O)CCC4)cc1 8.68 µM, CC(=O)c1sc(NC(=O)C(C)C)nc1C 19.4 µM, O=C(COc1ncnc2scc(-c3ccccc3)c12)NCCN1C(=O)CSC1=O 19.4 µM, Cn1c(=O)c2sccc2n2c(CCCC(=O)NCc3ccco3)nnc12 34.6 µM, CCOC(=O)c1sc(NC(=O)CCc2ccc(OC)cc2)nc1C 17.3 µM, O=[N+]([O-])c1cc2c(c(CSc3nnc4ccccn34)c1)OCOC2 13.8 µM, O=C(Nc1cc(S(=O)(=O)N2CCOCC2)ccc1N1CCOCC1)c1cn2ccccc2n1 8.7 µM, CCN(CC)S(=O)(=O)c1ccc(C)c(NC(=O)Cn2cnc3cc([N+](=O)[O-])ccc3c2=O)c1 12.3 µM, CCOc1ccc2cc(C#N)c(SCC(=O)NC(C)CC)nc2c1 (stereo not given) 6.9 µM, O=c1oc2cc(O)c(Cl)cc2c2ccccc12 8.68 µM

Potency, inactive:
O=C(Nc1cccc(C(F)(F)F)c1)c1ccccc1NC(=O)C1CCCCC1

activation, inactive:
CCOC(=O)CNC(=O)CSc1ccc2nnc(-c3cccnc3)n2n1 -30.1%, CC(=O)C1C(c2ccccc2)c2c(noc2C)CC1(C)O (stereo not given) 3.3%, CC(C)n1cnc2c(N(C)c3cccc(Cl)c3)nc(N(CCO)CCO)nc21 -3.44%, Nc1cc2ccncc2c2ccccc12 -2.54%, CC1C/C(=N\NC(N)=S)c2cc(Cl)ccc2S1 (stereo not given) 4.17%, Cc1cccc(C(=O)Nc2ccccc2C(=O)NCc2ccco2)c1 -5.04% [at 125 µM], COc1ccc(/C=C2/SC(=O)N(CCC(=O)Nc3ccc(C)cc3)C2=O)cc1OC -92.9%, Cc1ccc(C(=O)Nc2ccccc2C(N)=O)o1 10.3% [at 125 µM], CC1(C(=O)Nc2nc3ccccc3s2)CC1(Br)Br (stereo not given) 4.93%, c1ccc(-c2nnc(-c3ccccn3)c(-c3ccccn3)n2)nc1 -1.89%, CC[n+]1ccc(/C=C/c2ccc(N(C)C)cc2)c2ccccc21 -48.4%, Cn1c(N)c(C(=O)CSc2nnc(NC3CCCCC3)s2)c(=O)n(C)c1=O -30.3%, O=C(Nc1ccccc1C(=O)N1CCOCC1)c1ccco1 3.58% [at 125 µM], O=C(Nc1ccccc1)c1ccccc1NC(=O)C1CCCCC1 -4.77% [at 125 µM]
